# MIN6 prolif = MIN6 beta-cell proliferation induction | MIN6 cells proliferation, ATPlite luminescence, 48 h; cells starved in 0.2% serum; 100% = growth in 10% serum | proliferation, % at 10 µM | 330,000 compounds, 0.29% hits | AID 2380;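 active means compounds whose signal lies at least 3.5 SD above the mean of all wells on their plate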
# NR3A LBD binder = NR3A (human) ligand-binding domain modulation. NR3A LBD differential scanning fluorimetry, Tm shift; 0% = protein alone, 100% = glycine-bound protein. Tm shift relative to glycine control, % at 25 µM. 340,000 compounds, 2.5% hits;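 active means melting temperature shift of at least 10% of the positive control shift, at one fixed dose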
# MPTP inh = inhibitors of mitochondrial permeability transition pore. isolated mouse mitochondria, Ca2+ swelling absorbance, 30 min. inhibition, % at 10 µM. 360,000 compounds, 1.4% hits. AID 602449;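 active means inhibition of 50% or more, scaled per plate between neutral and stimulator controls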
# FAS TE block = inhibitors of human fatty acid synthase thioesterase domain; recombinant FAS-TE, OMFH fluorogenic substrate, fluorescence endpoint; inhibition, % at 15 µM; 360,000 compounds, 0.67% hits; AID 602261;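 active means compounds whose normalised, plate-corrected inhibition of enzyme fluorescence in the single-dose primary screen is 50% or more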
# pCIP destab = lowers stability of the mouse p/CIP coactivator protein. Q05BA5. F442A p/CIP-EGFP cells, EGFP fluorescence, 16 h. decrease of EGFP signal, % at 10 µM. 290,000 compounds, 0.01% hits;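 active means EGFP signal decrease of at least 30% at 10 µM or well 3 SD below plate mean, unless failing retest; inactive means the rest, including hits failing retest or dose response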
# FAS-TE inh conf = FAS thioesterase (human) inhibition, confirmation | shares compounds with FAS TE block | recombinant FAS-TE, OMFH fluorogenic substrate, fluorescence | inhibition, % at 15 µM | 2,300 compounds, 45% hits | AID 624325;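 active means compounds inhibiting the enzyme by at least 50% at 15 µM in any one of the replicates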
# Numbers stand for hits; n = inactive; x = no result given. A selection: hits, their analogues and other compounds. The true share with any hit is near 4.1%.
SMILES,MIN6 prolif,NR3A LBD binder,MPTP inh,FAS TE block,pCIP destab,FAS-TE inh conf
CCC(=O)N1c2ccc(S(=O)(=O)N3CCN(c4ccc([N+](=O)[O-])cc4)CC3)cc2CC1C (stereo not given),n,n,n,63.6,n,n
CCC(c1nc2ccccc2[nH]1)N(C(=O)C1=NNC(=O)CC1)c1ccccc1 (stereo not given),x,x,n,n,x,x
COc1ccc(-c2cc(-c3ccc(OC)c(OC)c3)n[nH]2)c(O)c1,n,n,n,n,n,x
Cn1c(C(=O)N2CCN(c3ccc(Cl)cc3)CC2)cc2c(=O)[nH]c3ccccc3c21,n,n,n,n,n,x
COc1ccc(/C=N/Nc2nc(Nc3ccccc3)nc(N3CCCCC3)n2)c(OC)c1,n,n,n,50,n,n
CCc1sc(C(=O)Nc2ccc3nc(C)sc3c2)cc1C,n,n,n,n,x,x
Cn1c(=NC(=O)c2ccc(S(=O)(=O)N3CCCc4ccccc43)cc2)sc2cc(S(C)(=O)=O)ccc21,n,n,n,83,n,n
Cc1ccc(C(=O)N/C(=C/c2ccc(-c3ccc([N+](=O)[O-])cc3)o2)C(=O)NCCCN(C)C)cc1,n,n,n,57,x,56
COc1ccc(-c2nn(-c3ccccc3)cc2C(=O)N2CCN(S(=O)(=O)c3ccccc3[N+](=O)[O-])CC2)cc1,x,n,n,78,x,n
CC(C)(C)c1ccc(C(=O)NCC(=O)OCc2ccc([N+](=O)[O-])cc2)cc1,n,n,n,71,n,83
Oc1ccccc1Cn1nnc2ccccc21,n,n,n,n,n,x
CCc1ccc(S(=O)(=O)c2nnn3c2nc(N2CCOCC2)c2ccccc23)cc1,n,n,n,60,n,36
O=C(Cc1ccc(S(=O)(=O)N2CCOCC2)s1)Nc1ccccc1Br,n,n,n,n,n,x
O=C1C[C@@H]2C(=O)N(c3ccccc3)C(=O)[C@@H]2[C@@H]2CN(S(=O)(=O)c3ccccc3)[C@@H](c3ccccc3)[C@H]12,x,x,n,n,x,x
O=C(O)c1ccc(NC(=S)Nc2ccccc2)cc1,n,n,n,n,n,x
Cc1ccc(/C=C2\SC(=S)N(CCCC(=O)Nc3ccc(O)cc3)C2=O)cc1,n,n,n,n,n,x
CC(=O)c1ccc2c(c1)CC1(C2)Cc2cc3c(cc2C1)C(=O)CC3 (stereo not given),x,n,n,n,x,x
O=C(CCCC(=O)Nc1cccc(Br)c1)N/N=C/c1cc([N+](=O)[O-])ccc1O,n,n,n,54,n,72
CC(=O)c1c(C)[nH]c(C(=O)OCC(=O)NCc2ccccc2)c1C,x,x,n,n,x,x
C[C@@H]1CCCCO[C@@H](CN(C)Cc2ccccc2)[C@@H](C)CN([C@H](C)CO)C(=O)c2cc(NC(=O)Nc3cccc4ccccc34)ccc2O1,x,x,n,51.7,x,n
COC(=O)[C@@]1(Cc2ccc(OC)cc2)[C@H]2c3cc(C(=O)N4CCCC4)n(Cc4ccc(C)o4)c3C[C@H]2CN1C(=O)c1ccccc1,x,x,x,x,n,x
COc1cccc(NC(=S)N2CCc3cc(OC)c(OC)cc3C2COc2ccc3c(C)cc(=O)oc3c2)c1 (stereo not given),n,n,n,58,n,n
O=C(CSc1ncnc2sc3c(c12)CCC3)NCC1CCCO1 (stereo not given),n,n,n,n,n,x
COc1cccc(NC(=O)Nc2nnc(COCCO)s2)c1,x,x,n,n,x,x
CCOC(=O)[C@H]1[C@H]2COc3ccc(Cl)cc3[C@@H]2N2C(=O)c3ccc(Cl)cc3NC(=O)[C@@]12C,n,n,n,59,x,n
SMILES,MIN6 prolif,NR3A LBD binder,MPTP inh,FAS TE block,pCIP destab,FAS-TE inh conf
COc1ccc(NC(=O)CC2C(=O)N(c3ccc(F)cc3)C(=S)N2NC(=O)c2ccc(Cl)cc2)cc1 (stereo not given),n,n,n,n,n,x
CC(C)Cn1c(N)c(C(=O)COC(=O)c2cc(-c3ccccc3)nc3ccccc23)c(=O)n(C)c1=O,n,n,n,51,n,n
CCN(CC)CCOc1cccc(C(C)C)c1,n,n,n,n,n,x
COc1ccc(CCN2C(=O)COc3ccccc3C2C(=O)Nc2c(C)cccc2C)cc1OC (stereo not given),x,x,n,n,x,x
COc1ccc2c(c1)C(=O)N1[C@H]3c4cc(Cl)ccc4OC[C@@H]3[C@H](c3ccccc3)[C@]1(C)C(=O)N2,n,n,n,64,x,45
CCOC(=O)c1c(-c2ccccc2)csc1NC(=O)c1cc(S(=O)(=O)N2CCOCC2)ccc1C,n,n,n,52,n,n
C=C1CCC[C@]2(C)C[C@H]3OC(=O)C(CNCC(OC)OC)[C@H]3CC12 (stereo not given in full),n,n,n,n,n,x

# Compound activity from PubChem BioAssay.
